Measured values from the supplement of paper PMC13380429.

Key:
[1] = tested on: Vero E6 infected with SARS-CoV-2; assay: morphology score (similarity to uninfected cells); higher = more like uninfected cells; conditions: 24 h
[2] = tested on: Vero E6 infected with SARS-CoV-2; assay: SARS-CoV-2 infection rate relative to infected DMSO; higher = more infection, active = 60 or less; conditions: 24 h

| SMILES | morphology score [1] | SARS-CoV-2 infection rate [2] |
| --- | --- | --- |
| COc1c(C)cnc(Cn2cc(C#CCC(C)(C)O)c3c(Cl)nc(N)nc32)c1C (10 µM) | 0.181 | 110% (inactive) |
| CCCCN(CCCC)C(=O)CN1C[C@H](c2ccc3c(c2)OCO3)[C@@H](C(=O)O)[C@@H]1c1ccc(OC)cc1 [atrasentan] (10 µM) | 0.0179 | 108% (inactive) |
| CN1CCN(CCCCN2C(=O)CN(/N=C/c3ccc(-c4ccc(Cl)cc4)o3)C2=O)CC1 [azimilide] (10 µM) | 0.0199 | 102% (inactive) |
| O=S(=O)(NCC1CC1)c1ccc(Nc2nccc(N3CCCc4cc(O)ccc43)n2)cc1 [pyrintegrin] (0.833333 µM) | 0.71 | 60.5% (inactive) |
| CCCCS(=O)(=O)N[C@@H](Cc1ccc(OCCCCC2CCNCC2)cc1)C(=O)O [tirofiban] (10 µM) | 0.0487 | 110% (inactive) |
| COc1ccccc1Oc1c(NS(=O)(=O)c2ccc(C(C)(C)C)cc2)nc(-c2ncccn2)nc1OCCO [bosentan] (10 µM) | 0.0268 | 112% (inactive) |
| Cc1cc(C(C)(C)C)cc(C)c1CC1=NCCN1 [xylometazoline] (10 µM) | -0.0246 | 106% (inactive) |
| CCCCCS(=O)(=O)CCCCCCCCCCn1c(-c2ccc(O)cc2)c(C)c2cc(O)ccc21 (0.833333 µM) | 0.00616 | 102% (inactive) |
| Fc1ccc2nc(CCC#Cc3ccccn3)cn2c1 [dipraglurant] (10 µM) | 0.0385 | 103% (inactive) |
| COc1ccc([C@]2(C#N)CC[C@@H](C(=O)O)CC2)cc1OC1CCCC1 [cilomilast] (10 µM) | 0.246 | 104% (inactive) |
| COCCOC(=O)C1=C(C)NC(C)=C(C(=O)OC/C=C/c2ccccc2)C1c1cccc([N+](=O)[O-])c1 (stereo unspecified) [cilnidipine] (10 µM) | 0.171 | 95% (inactive) |
| N#Cc1ccc(C(c2ccc(C#N)cc2)n2cncn2)cc1 [letrozole] (10 µM) | 0.138 | 102% (inactive) |
| CN/C(=N\CCSCc1nc[nH]c1C)NC#N [cimetidine] (10 µM) | 0.151 | 97.5% (inactive) |
| COc1ccc(CCN(C)CCCN2CCc3cc(OC)c(OC)cc3CC2=O)cc1OC [zatebradine] (10 µM) | -0.00282 | 112% (inactive) |
| Cc1ccc(-c2ncn(-c3ccc(Nc4nccc(-c5cccc(N6CCOCC6)c5)n4)cc3)n2)cn1 (10 µM) | -0.292 | 102% (inactive) |
| Clc1ccc(CSC(Cn2ccnc2)c2ccc(Cl)cc2Cl)cc1 (stereo unspecified) [sulconazole] (10 µM) | -0.0348 | 110% (inactive) |
| CN(C)C(=O)n1nnnc1Cc1ccc(-c2ccccc2)cc1 (0.833333 µM) | 0.00131 | 85% (inactive) |
| C[C@H]1O[C@@H](O[C@H]2CC[C@@]3(C)[C@H](CC[C@@H]4[C@@H]3C[C@@H](O)[C@]3(C)[C@@H](C5=CC(=O)OC5)CC[C@]43O)C2)C[C@H](O)[C@@H]1O[C@H]1C[C@H](O)[C@H](O[C@H]2C[C@H](O)[C@H](O[C@@H]3O[C@H](CO)[C@@H](O)[C@H](O)[C@H]3O)[C@@H](C)O2)[C@@H](C)O1 [deslanoside] (0.833333 µM) | -0.123 | 114% (inactive) |
| COc1cc(-n2cnc3cc(-c4ccc(Cl)cc4)sc3c2=O)ccc1OCCN1CCCC1 (10 µM) | 0.52 | 53% (active) |
| Cc1cccc(C)c1NC(=O)c1ccc(N)cc1 [ameltolide] (10 µM) | -0.146 | 109% (inactive) |
| Cc1ncc(-c2csc(N=C(N)N)n2)[nH]1 [zaltidine] (10 µM) | 0.0534 | 106% (inactive) |
| c1cc2c(cc1[C@H]1OC[C@H]3[C@@H]1CO[C@@H]3c1ccc3c(c1)OCO3)OCO2 [sesamin] (10 µM) | -0.0737 | 120% (inactive) |
| CC(=O)OCC1=C(C(=O)O)N2C(=O)[C@@H](N)[C@H]2SC1 [7-aminocephalosporanic-acid] (10 µM) | -0.0363 | 104% (inactive) |
| Oc1cc2c(cc1O)[C@H]1c3ccccc3CN[C@@H]1CC2 (racemic) [dihydrexidine] (10 µM) | -0.0209 | 101% (inactive) |
| Cc1cc(NC(=O)C2=C(O)c3ccccc3S(=O)(=O)N2C)no1 [isoxicam] (10 µM) | -0.111 | 108% (inactive) |
| CCS(=O)(=O)N1CCC[C@@H]2CN3CCc4cc(OC)ccc4[C@@H]3C[C@@H]21 (10 µM) | 0.0669 | 102% (inactive) |
| O=C(CCCN1CCC2(CC1)C(=O)N(Cc1cccc(F)c1)CN2c1ccccc1)c1ccc(F)cc1 [3'-fluorobenzylspiperone] (0.833333 µM) | 0.325 | 103% (inactive) |
| CN(C)CCNc1nc2cc(O)ccc2c2c1C(=O)c1ccccc1-2 (10 µM) | -0.234 | 106% (inactive) |
